Assay results: PubChem BioAssay AID1159580 (chemical genetic matrix, 2015)
Several values for one entry are separate records, joined by “and”; a condition that tells them apart may be missing. Equal values may be shown once. In all, about 5,500 compounds went through this assay and about 2,000 (36%) were called active. Another 18% or so got no clear call; they are omitted. Cut-off read from the data, not from the text of the source: active = normalized growth mostly below about 0.91 (no sharp cut-off); inconclusive = no clear call, values can overlap the other calls; inactive = mostly above about 0.92. This is one part of the list.

Experiment: chemical genetic growth profiling, strain panel (AID 1159580);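 note: tested at 20 µM; growth read once vehicle control cultures reached saturation at 30 °C; 1 = growth at the plate median or of vehicle wells; lower values mean less growth of the strain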
Settings: S. cerevisiae deletion strains, growth OD
[1] = locus YGR078C, strain PAC10, hits give low values
[2] = locus YNL153C, strain GIM3, hits give low values

Measured: normalized growth

Cn1c(=O)c2[nH]c(-c3ccc(S(=O)(=O)O)cc3)nc2n(C)c1=O
inactive: locus YAL040C, strain CLN3, hits give low values 1.01 | locus YCL061C, strain MRC1 (second series), hits give low values 1.01 | locus YER002W, strain NOP16, hits give low values 1.01 | [1] 1.01 | [2] 1.03 | locus YNL175C, strain NOP13, hits give low values 1.01 | locus YNL197C, strain WHI3, hits give low values 0.993 | locus YNL224C, strain SQS1, hits give low values 1 | locus YOR083W, strain WHI5 (second series), hits give low values 0.98 | locus YPL055C, strain LGE1, hits give low values 1 | locus YPL241C, strain CIN2, hits give low values 1.02

COC(=O)CC1C(C)(C)C(OC(C)=O)[C@@H]2[C@@H](OC(C)=O)[C@]34O[C@@]2(O)[C@]1(C)C3CC[C@]1(C)C4=CC(=O)O[C@H]1c1ccoc1 (stereo not given in full)
inactive: locus YAL013W, strain DEP1, hits give low values 1.02 | locus YAL021C, strain ccr4, hits give low values 1.03 | locus YAL026C, strain drs2, hits give low values 0.991 | locus YAL030W, strain snc1, hits give low values 1.01 | locus YBL061C, strain skt5, hits give low values 0.998 | locus YBR009C, strain hhf1, hits give low values 1.03 | locus YBR021W, strain FUR4, hits give low values 1.04 | locus YBR023C, strain chs3, hits give low values 1.01 | locus YBR171W, strain sec66, hits give low values 1 | locus YBR229C, strain ROT2, hits give low values 0.96 | locus YBR231C, strain swc5, hits give low values 1.01 | locus YBR279W, strain paf1, hits give low values 1.01 | locus YCL011C, strain gbp2, hits give low values 1.01 | locus YCL016C, strain dcc1, hits give low values 1.02 | locus YCL029C, strain bik1, hits give low values 1.02 | locus YCL061C, strain MRC1, hits give low values 1.01 | locus YCL069W, strain vba3, hits give low values 1.01 | locus YCR088W, strain abp1, hits give low values 1.01 | locus YDL005C, strain med2, hits give low values 0.991 | locus YDL035C, strain GPR1, hits give low values 0.98 | locus YDL040C, strain nat1, hits give low values 1.02 | locus YDL074C, strain BRE1, hits give low values 1.03 | locus YDL101C, strain DUN1, hits give low values 1.02 | locus YDL134C, strain PPH21, hits give low values 1.05 | locus YDL185W, strain tfp1, hits give low values 0.977 | locus YDL192W, strain arf1, hits give low values 0.983 | locus YDR001C, strain nth1, hits give low values 1.01 | locus YDR069C, strain doa4, hits give low values 1.02 | locus YDR101C, strain arx1, hits give low values 0.975 | locus YDR137W, strain rgp1, hits give low values 0.93 | locus YDR150W, strain NUM1, hits give low values 1.01 | locus YDR159W, strain sac3, hits give low values 1 | locus YDR162C, strain NBP2, hits give low values 1 | locus YDR195W, strain ref2 1.01 | locus YDR297W, strain sur2, hits give low values 1.02 | locus YDR318W, strain mcm21, hits give low values 0.997 | locus YDR334W, strain swr1, hits give low values 1.01 | locus YDR335W, strain msn5, hits give low values 1.01 | locus YDR388W, hits give low values 1.02 | locus YDR392W, strain spt3, hits give low values 1.07 | locus YDR502C, strain sam2, hits give low values 1.03 | locus YEL003W, strain gim4, hits give low values 1.01 | locus YEL037C, strain rad23, hits give low values 1 | locus YEL061C, strain CIN8 (second series), hits give low values 1 | locus YEL061C, strain CIN8, hits give low values 1 | locus YER015W, strain faa2, hits give low values 1.01 | locus YER016W, strain bim1, hits give low values 1.01 | locus YER110C, hits give low values 0.998 | locus YER111C, strain swi4, hits give low values 0.988 | locus YER155C, strain BEM2 (second series), hits give low values 1.05 | locus YER155C, strain BEM2, hits give low values 1.01 | locus YER167W, strain BCK2, hits give low values 0.991 | locus YFR010W, strain ubp6, hits give low values 1 | locus YGL078C, strain dbp3, hits give low values 1.01 | locus YGL086W, strain mad1, hits give low values 1.02 | locus YGL167C, strain pmr1, hits give low values 1.01 | locus YGL173C, strain kem1, hits give low values 1 | locus YGL227W, strain vid30, hits give low values 1 | locus YGL240W, strain doc1, hits give low values 1.01 | locus YGL248W, strain PDE1, hits give low values 1.03 | locus YGL253W, strain hxk2, hits give low values 0.953 | [1] 1.05 | locus YGR135W, strain pre9, hits give low values 1.08 | locus YGR252W, strain gcn5, hits give low values 1.09 | locus YHR013C, strain ard1, hits give low values 1.02 | locus YHR027C, strain rpn1, hits give low values 1.01 | locus YHR030C, strain SLT2, hits give low values 1.03 | locus YHR079C, strain IRE1 (second series), hits give low values 0.989 | locus YHR079C, strain IRE1, hits give low values 1.04 | locus YHR094C, strain hxt1, hits give low values 1 | locus YHR129C, strain ARP1, hits give low values 1.02 | locus YHR142W, strain chs7, hits give low values 0.983 | locus YHR200W, strain rpn10, hits give low values 1.03 | locus YIL066C, strain RNR3, hits give low values 0.979 | locus YIL073C, strain SPO22, hits give low values 0.988 | locus YIL125W, strain kgd1, hits give low values 0.991 | locus YIR030C, strain dcg1, hits give low values 0.996 | locus YJL092W, strain hpr5, hits give low values 1.01 | locus YJL095W, strain BCK1 (second series), hits give low values 0.999 | locus YJL095W, strain BCK1, hits give low values 1.07 and 1.02 | locus YJL115W, strain asf1, hits give low values 0.998 | locus YJL129C, strain trk1, hits give low values 0.984 | locus YJL134W, strain LCB3, hits give low values 0.996 | locus YJL154C, strain vps35, hits give low values 1.02 | locus YJL164C, strain tpk1, hits give low values 1 | locus YJL166W, strain qcr8, hits give low values 1.01 | locus YJL168C, strain set2, hits give low values 1.02 | locus YJL187C, strain SWE1 (second series), hits give low values 1.04 | locus YJR066W, strain TOR1, hits give low values 0.963 | locus YKL009W, strain mrt4, hits give low values 0.921 | locus YKL068W, hits give low values 0.99 | locus YKL085W, strain MDH1 (second series), hits give low values 1.01 | locus YKL085W, strain MDH1, hits give low values 1.01 | locus YKL160W, strain elf1, hits give low values 1.01 | locus YKL190W, strain CNB1, hits give low values 1 | locus YKR001C, strain vps1, hits give low values 0.978 | locus YKR026C, strain gcn3, hits give low values 1.01 | locus YKR091W, strain srl3, hits give low values 1.01 | locus YLL001W, strain dnm1, hits give low values 1 | locus YLL026W, hits give low values 0.999 | locus YLL041C, strain sdh2, hits give low values 0.998 | locus YLR027C, strain aat2, hits give low values 1.01 | locus YLR039C, strain RIC1, hits give low values 0.934 | locus YLR058C, strain SHM2, hits give low values 0.988 | locus YLR102C, strain apc9, hits give low values 1.01 | locus YLR113W, strain HOG1, hits give low values 0.998 | locus YLR221C, strain rsa3, hits give low values 1.03 | locus YLR258W, strain gsy2, hits give low values 1 | locus YLR262C, strain YPT6 (second series), hits give low values 0.963 | locus YLR262C, strain YPT6, hits give low values 0.899 | locus YLR268W, strain sec22, hits give low values 0.983 | locus YLR320W, strain mms22, hits give low values 1.01 | locus YLR330W, strain CHS5, hits give low values 1.01 | locus YLR342W, strain FKS1 (second series), hits give low values 1.06 | locus YLR342W, strain FKS1, hits give low values 1.01 | locus YLR357W, strain rsc2, hits give low values 1.06 | locus YLR370C, strain arc18, hits give low values 1.03 | locus YLR371W, strain rom2, hits give low values 1.01 | locus YLR384C, strain iki3, hits give low values 0.99 | locus YLR418C, strain cdc73, hits give low values 1.07 | locus YML016C, strain PPZ1, hits give low values 1.01 | locus YML032C, strain rad52, hits give low values 0.991 | locus YML120C, strain ndi1, hits give low values 1.03 | locus YML124C, strain tub3, hits give low values 0.997 | locus YMR058W, strain fet3, hits give low values 1.01 | locus YMR078C, strain ctf18, hits give low values 0.998 | locus YMR125W, strain sto1, hits give low values 1.02 | locus YMR129W, hits give low values 0.996 | locus YMR205C, strain PFK2, hits give low values 1.02 | locus YMR223W, strain ubp8, hits give low values 1.03 | locus YMR231W, strain pep5, hits give low values 0.994 | locus YMR307W, strain GAS1, hits give low values 1.02 | locus YNL067W, strain RPL9B, hits give low values 1.05 | locus YNL071W, strain lat1, hits give low values 1.01 | locus YNL128W, strain TEP1, hits give low values 0.97 | [2] 1.05 | locus YNL183C, strain NPR1, hits give low values 0.978 | locus YNL209W, strain ssb2, hits give low values 1.02 | locus YNL233W, strain BNI4, hits give low values 1.08 | locus YNL248C, strain rpa49, hits give low values 0.999 | locus YNL250W, strain rad50, hits give low values 1 | locus YNL271C, strain bni1, hits give low values 1 | locus YNL298W, strain CLA4, hits give low values 1.01 | locus YNL307C, strain MCK1, hits give low values 1.01 | locus YNL322C, strain KRE1 (second series), hits give low values 1.01 | locus YNR049C, strain mso1, hits give low values 1.01 | locus YNR052C, strain pop2, hits give low values 1.06 | locus YOL012C, strain htz1 1.16 | locus YOL147C, strain pex11, hits give low values 1 | locus YOR001W, strain rrp6, hits give low values 1.02 | locus YOR061W, strain CKA2, hits give low values 0.946 | locus YOR069W, strain VPS5, hits give low values 1.01 | locus YOR070C, strain gyp1, hits give low values 1.01 | locus YOR080W, strain dia2, hits give low values 1 | locus YOR083W, strain WHI5, hits give low values 1.01 | locus YOR106W, strain vam3, hits give low values 1.02 | locus YOR136W, strain idh2, hits give low values 1.02 | locus YOR144C, strain elg1, hits give low values 1 | locus YOR184W, strain ser1, hits give low values 0.957 | locus YOR231W, strain MKK1, hits give low values 0.995 | locus YOR265W, strain rbl2, hits give low values 1 | locus YOR270C, strain vph1, hits give low values 0.806 | locus YOR290C, strain snf2, hits give low values 1.01 | locus YOR316C, strain cot1, hits give low values 1.01 | locus YPL051W, strain arl3, hits give low values 1.02 | locus YPL078C, strain atp4, hits give low values 1 | locus YPL106C, strain sse1, hits give low values 1.06 | locus YPL240C, strain hsp82, hits give low values 1.01 | locus YPL256C, strain CLN2, hits give low values 1.04 | locus YPR119W, strain clb2, hits give low values 1 | locus YPR141C, strain kar3, hits give low values 0.979 | locus YPR163C, strain tif3, hits give low values 1.01 | locus YPR167C, strain met16, hits give low values 1.01 | strain wtn01, hits give low values 0.982
